High-throughput results from PubChem.
A selection: hits, their analogues and other compounds. The true share with any hit is near 7.9%.
HCMV antiviral: human cytomegalovirus inhibition; HFF cells, HCMV-luciferase reporter, 72 h; active compounds read low; activity change, negative = inhibition, % at 57.5 µM; hit rate 4.5% among 410,000; in the data active means activity change below about -60%; inconclusive means no clear call, values can overlap the other calls; inactive means above about -39%
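After 16 h attachment at 37C, HFF cells received test compound and HCMV-luciferase (1 PFU/cell); reporter luminescence read 72 h later, data normalized against buffer-only and known inhibitor Salinomycin.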
FMDV inh: foot and mouth disease virus antiviral activity; AID 1159524; Potency, µM (doses to about 57.9 µM), inactives show top-dose activity change, negative = inhibition, most hits filed as inhibitors; FMDV antiviral cell-based qHTS; hit rate 1.2% among 410,000; calls by dose curve; tested in HEK293T cells; further: read-out not given here; potency means the concentration at half of the fitted maximal effect; nearly all actives have a fitted effect of over 45% in size
Lassa entry inh: Lassa virus entry inhibition | AID 540256 | Potency, µM (top dose mostly 37.9 µM), for the others: top-dose activity change, negative = inhibition, hits mostly inhibitors | Lassa virus pseudotype entry inhibition, cell reporter | hit rate 1.2% among 300,000; calls by dose curve; tested in HEK293 cells; further: potency means the concentration at half of the fitted maximal effect; nearly all actives have a fitted effect of over 50% in size
Marburg entry inh: blocks Marburg virus binding to or entry into cells | Marburg virus pseudotyped entry inhibition, cell reporter | Potency, µM (top dose mostly 37.8 µM), without a hit: top-dose activity change, negative = inhibition, usual class: inhibitors | hit rate 1.8% among 300,000; calls by dose curve; tested in HEK293 cells; further: potency means the concentration at half of the fitted maximal effect
HCV inh: inhibitors of hepatitis C virus infection; Huh7.5.1 HCVcc-Cre infection, luciferase reporter, 44 h; Potency, µM (top dose mostly 41.8 µM), without a hit: at the highest dose activity change, negative = inhibition, usual class: inhibitors; hit rate 3.4% among 340,000; active means well fitted inhibition curve with a large enough effect; inconclusive means small, poorly fitted or top-dose-only effect, or another doubt; inactive means no such curve, though single readings can be large or run the other way; further: potency means the concentration at half of the fitted maximal effect
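Whole-lifecycle infectious HCVcc-Cre system; cells 1,000/well, compound then virus (~0.5 moi) added 4 h after plating, 44 h culture. Luciferase read 15 sec following 15 min substrate incubation, room temp.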
An asterisk follows results filed as active; [ ] = dose if it differs, or a comment. On the % scale 0 is the no-effect control and ±100 the full control effect.

How did COC(=O)[C@@H]1C[C@@H](NC(=O)c2cnsn2)CN1Cc1ccc(Cl)cc1 do in these assays?
FMDV inh: 3%

Results for NC(=O)CSc1nc2c(c(=O)n1-c1ccccc1)C1(CCCCC1)Cc1ccccc1-2 ?
HCMV antiviral: -93*; FMDV inh: 20µM*; Lassa entry inh: inconclusive; Marburg entry inh: inconclusive; HCV inh: 0%

Results for c1ccc(OCCSc2nnnn2C2CCCCC2)cc1 ?
HCMV antiviral: 87; FMDV inh: -22%; Lassa entry inh: 14µM*; Marburg entry inh: -5%; HCV inh: 6%

Results for Cc1ccc(C2=NOC(=O)/C2=C\C=C\c2ccccc2)cc1 ?
HCMV antiviral: -109*; FMDV inh: 14µM*; Lassa entry inh: inconclusive; Marburg entry inh: inconclusive; HCV inh: inconclusive

Results for O=C(COC(=O)c1cc([N+](=O)[O-])ccc1N1CCOCC1)Nc1ccccc1OC(F)F ?
HCMV antiviral: 2; FMDV inh: -9%; Lassa entry inh: inconclusive; Marburg entry inh: -13%; HCV inh: inconclusive

Results for COc1ccc(N=Cc2c(O)n(-c3cccc(C)n3)c(=O)c3ccccc23)cc1 ?
HCMV antiviral: -39; FMDV inh: inconclusive; Lassa entry inh: inconclusive; Marburg entry inh: 2%; HCV inh: -20%

What do the screens show for `COc1ccc(C(C)=O)cc1COC(=O)c1ccc2c(c1)OCCO2`?
HCMV antiviral: -15; FMDV inh: -16%; HCV inh: 11µM*

How did Cc1ccc(C2(C)NC(=O)N(CC(=O)Nc3nc(-c4ccccn4)cs3)C2=O)cc1 (stereo not given) do in these assays?
HCMV antiviral: -36; FMDV inh: -20%; Lassa entry inh: inconclusive; Marburg entry inh: -29%; HCV inh: 6.3µM*

What do the screens show for `CC(C)c1ccc(NC(=O)C2Cc3c(-c4cccc(F)c4)ccnc3O2)cc1` (stereo not given)?
HCMV antiviral: -76*; FMDV inh: -27%

How did COc1ccc(CCNC(=O)CCCCC(=O)NCCc2ccc(OC)cc2)cc1 do in these assays?
HCMV antiviral: -17; FMDV inh: 2%; HCV inh: 8%

How did CCC(=O)N1CCc2cc(Br)cc(S(=O)(=O)CCC(=O)N(C)c3cccc(C)c3)c21 do in these assays?
HCMV antiviral: -24; FMDV inh: 6%; Lassa entry inh: 1%[46.1 µM]; Marburg entry inh: -5%[46.1 µM]

Results for CC(=O)N1c2c(cc(Br)cc2S(=O)(=O)NCc2ccc(C)cc2)CC1C (stereo not given) ?
HCMV antiviral: -66*; FMDV inh: 4%; Marburg entry inh: -16%[46.1 µM]; HCV inh: -8%

Results for Fc1c(F)c(F)c(/C=N/NC(=S)Nc2cccnc2)c(F)c1F ?
HCMV antiviral: -81*; FMDV inh: inconclusive; Lassa entry inh: inconclusive; Marburg entry inh: inconclusive; HCV inh: inconclusive

How did Cc1c(C(=O)N2CC[C@@H]3CCCC[C@H]3C2)sc2ncnc(NCCc3ccccn3)c12 do in these assays?
FMDV inh: -19%

Results for OCC1OC(Oc2c[nH]c3ccccc23)C(O)C(O)C1O (stereo not given) ?
HCMV antiviral: -98*; FMDV inh: -24%; HCV inh: 18%

How did COc1ccc(/C(N)=N/OC(=O)Cc2ccc(OC)c(OC)c2)cc1 do in these assays?
HCMV antiviral: -90*; Lassa entry inh: -17%; Marburg entry inh: inconclusive; HCV inh: inconclusive

Results for Cc1ccc(CNC(=O)NCc2noc3ccc(C)cc23)cc1 ?
HCMV antiviral: -22; FMDV inh: -11%; Lassa entry inh: 4%[46.1 µM]

How did Cc1ccc(Cl)cc1N1CCN(C(=O)c2cc(S(=O)(=O)N3CCCCCC3)cn2C)CC1 do in these assays?
HCMV antiviral: -9; FMDV inh: inconclusive; Lassa entry inh: -30%[46.1 µM]

Results for CC(OC(=O)c1ccccc1NS(=O)(=O)c1cccc(N)c1)C(=O)N(C)Cc1ccccc1 (stereo not given) ?
HCMV antiviral: -72*; FMDV inh: 7%; Lassa entry inh: inconclusive; Marburg entry inh: inconclusive; HCV inh: inconclusive

How did CCc1nc2ccc(C(=O)NCc3ccc(SC)cc3)cc2nc1CC do in these assays?
HCMV antiviral: 77; FMDV inh: 10%; Lassa entry inh: 6%[46.1 µM]

What do the screens show for `CCOc1ccccc1NC(=O)c1cc(SC)ccc1Cl`?
HCMV antiviral: -27; FMDV inh: -5%; Lassa entry inh: -25%; Marburg entry inh: inconclusive; HCV inh: 22µM*

How did CCOC(=O)/C=c1\s/c(=C\c2c(OC)ccc3ccccc23)c(=O)n1CC(=O)NCC1CCCO1 (stereo not given) do in these assays?
HCMV antiviral: -95*; FMDV inh: -5%; Lassa entry inh: inconclusive; Marburg entry inh: inconclusive; HCV inh: inconclusive

What do the screens show for `Cc1cc(CNC(=O)c2cnn(-c3ncc4c(n3)-c3ccccc3CC4)c2C2CC2)on1`?
FMDV inh: 25%

What do the screens show for `CC1=NN(c2ccccc2)C(=O)/C1=C/C=C/c1ccccc1`?
HCMV antiviral: -69*; FMDV inh: 35µM*; Lassa entry inh: -21%; Marburg entry inh: inconclusive; HCV inh: 12%

How did CC(=O)c1ccc(N2CCN(C(=O)c3cc4c(C)nc5ccccc5c4o3)CC2)cc1 do in these assays?
HCMV antiviral: inconclusive; FMDV inh: inconclusive; HCV inh: 14%

What do the screens show for `OC1(c2ccc(OC(F)F)cc2)CSC(=Nc2cccnc2)N1Cc1ccco1` (stereo not given)?
HCMV antiviral: -9; FMDV inh: 8.9µM*; Lassa entry inh: inconclusive; Marburg entry inh: inconclusive; HCV inh: 11µM*

What do the screens show for `S=C(Nc1cc(Cl)ccc1Oc1ccccc1)N1CCN(c2ccccn2)CC1`?
HCMV antiviral: -78*; FMDV inh: -5%; Lassa entry inh: inconclusive; Marburg entry inh: inconclusive; HCV inh: 11µM*

What do the screens show for `Cc1ccc(S(=O)(=O)c2c(C)nn(C(C)(C)C)c2OC(=O)C(C)(C)C)cc1`?
HCMV antiviral: 32; FMDV inh: inconclusive; Lassa entry inh: inconclusive; Marburg entry inh: inconclusive; HCV inh: inconclusive

Results for COc1ccc(NC(=O)C2(C)Cc3c(-c4ccc5c(c4)OCO5)ccnc3O2)cc1 (stereo not given) ?
HCMV antiviral: -62*; FMDV inh: -5%

Results for O=C1C2C3C=CC(C3)C2C(=O)N1c1ccc(N2CCN(c3ccccn3)CC2)c([N+](=O)[O-])c1 (stereo not given) ?
HCMV antiviral: -66*; FMDV inh: inconclusive; HCV inh: 10µM*

How did COC(=O)C(N)Cc1ccc(O)c(O)c1 (stereo not given) do in these assays?
HCMV antiviral: 10; FMDV inh: 1%; Lassa entry inh: 14%; Marburg entry inh: 10%; HCV inh: -4%

Results for CN(CC1CCCO1)S(=O)(=O)c1ccc(C(=O)Nc2nc3cc4c(cc3s2)OCO4)cc1 (stereo not given) ?
HCMV antiviral: -85*; FMDV inh: 0%; HCV inh: inconclusive

What do the screens show for `COC1=C(c2ccccc2)C(=O)c2ccccc2C1=O`?
HCMV antiviral: -28; FMDV inh: inconclusive; Lassa entry inh: -17%; Marburg entry inh: 4%; HCV inh: inconclusive
